Screening data as filed in PubChem BioAssay.
RGS4 inhibitor: human RGS4 inhibition | Transcreener GDP fluorescence polarization, RGS4-accelerated GTP hydrolysis | Potency, µM (highest dose often 114 µM), without a hit: top-dose activity change, negative = inhibition, hits mostly inhibitors | actives 0.039% (n = 390,000); also: nearly all actives have a fitted effect of over 75% in size
Target sequence (P49798 whole entry, looked up): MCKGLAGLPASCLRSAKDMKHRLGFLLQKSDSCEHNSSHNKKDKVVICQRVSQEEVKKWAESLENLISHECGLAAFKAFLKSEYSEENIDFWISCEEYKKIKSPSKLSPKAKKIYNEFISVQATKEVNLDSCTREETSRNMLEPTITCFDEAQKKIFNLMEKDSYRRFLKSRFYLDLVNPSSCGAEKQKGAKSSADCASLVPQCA
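MLSMR compounds (23 nl, pin-transferred) preincubated 10 min at room temperature with a 500nM (2x) first reagent, then RGS4 at 900nM (2x) plus Transcreener GDP mix added; fluorescence polarization (620/688 nm) read before and after 90 min at 30 °C.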
RECQ1 inh-1: blocks DNA unwinding by human RECQ1; RECQ1 DNA unwinding, red fluorescence kinetic read; Potency, µM (highest dose often 57.3 µM), for the others: top-dose activity, negative = inhibition, actives largely listed as inhibitors; actives 0.54% (n = 240,000);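 also: plate controls were vehicle for no effect and no enzyme for full effect; nearly all actives have a fitted effect of over 30% in size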
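50 nM RECQ1T1 preincubated 15 min with compound in Tris pH 8.0 buffer with MgCl2, DTT, Tween-20 and 2.5 ug/ml poly(dI-dC); started with 200 nM TAMRA/BHQ-2 forked duplex and 2 mM ATP. Unwinding read as fluorescence (525/598 nm), two reads 2 h apart.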
GCN5L2 inh: blocks human GCN5L2 histone acetyltransferase; Q92830; GCN5L2 HAT assay, ThioGlo1 CoA-SH fluorescence; Potency, µM (titrated, usually from 58.9 µM), inactives show top-dose activity change, negative = inhibition, most hits filed as inhibitors; actives 0.21% (n = 390,000); AID 504327
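Fluorescence readout, Ex340nm/Em540nm: ThioGlo1 (50uM final) reacts with free CoA thiol released as 20nM GCN5L2 acetylates H3(1-25) peptide (75uM) using acetyl-CoA (70uM). Compound and enzyme sat 15 min beforehand; 20 min room-temperature reaction.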
APE1 inh: inhibitors of human APE1 endonuclease | P27695 | recombinant APE1, TAMRA/BHQ-2 abasic DNA cleavage fluorescence | Potency, µM (highest dose often 65.8 µM), without a hit: at the highest dose activity change, negative = inhibition, hits mostly inhibitors | actives 0.35% (n = 350,000);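 also: plate controls were vehicle for no effect and reference inhibitor for full effect; nearly all actives have a fitted effect of over 55% in size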
Target sequence (P27695 whole entry, looked up): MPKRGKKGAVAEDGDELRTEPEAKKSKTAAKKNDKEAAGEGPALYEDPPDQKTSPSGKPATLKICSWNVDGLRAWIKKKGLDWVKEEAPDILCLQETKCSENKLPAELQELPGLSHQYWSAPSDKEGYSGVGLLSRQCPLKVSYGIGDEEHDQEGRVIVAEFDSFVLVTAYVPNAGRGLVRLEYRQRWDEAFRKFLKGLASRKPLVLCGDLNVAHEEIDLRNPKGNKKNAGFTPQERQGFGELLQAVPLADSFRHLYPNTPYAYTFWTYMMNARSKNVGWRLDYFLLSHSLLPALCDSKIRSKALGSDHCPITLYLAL
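Step 1: APE1 (0.75 nM) with compound, 15 min RT. Step 2: add 50 nM fluorophore/quencher THF duplex. Step 3: three fluorescence reads 60 s apart (525/598 nm); read 3 minus read 1 = reaction progress.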
BLM inh: blocks DNA unwinding by human BLM helicase | Potency, µM (series often up to 56.1 µM), inactives show at the top dose activity change, negative = inhibition, usual class: inhibitors | AID 2528 | recombinant BLM DNA unwinding, fluorescence dequenching | P54132 | actives 0.2% (n = 350,000);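 also: plate controls were vehicle for no effect and no enzyme for full effect; nearly all actives have a fitted effect of over 35% in size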
TDP1 inh: TDP1 (human) enzyme inhibition; recombinant TDP1, AlphaScreen DNA substrate cleavage; Potency, µM (titrated, usually from 130 µM), inactives show top-dose activity change, negative = inhibition, usual class: inhibitors; actives 0.28% (n = 350,000); also: nearly all actives have a fitted effect of over 40% in size
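AlphaScreen read-out: signal falls as enzyme removes the 3' tyrosine-FITC from a 5'-biotinylated DNA oligo (15 nM, 5 min, RT). Enzyme was E. coli-made recombinant Tdp1 at 1 nM, exposed to compound for 15 min beforehand; beads 10 ug/ml, 10 min.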
RECQ1 conf: confirmation of human RECQ1 helicase inhibitors. shares compounds with RECQ1 inh-1. RECQ1 helicase DNA unwinding, fluorescence. Potency, µM (titrated, usually from 229 µM), inactives show top-dose activity change, negative = inhibition, usual class: inhibitors. actives 28% (n = 610); also: nearly all actives have a fitted effect of over 45% in size
RECQ1 ADP FP: ADP displacement flagged in RECQ1 inhibitor counter-screen; shares compounds with RECQ1 inh-1; ADP fluorescence polarization displacement counterscreen; Potency, µM (titrated, usually from 228 µM), inactives show at the highest dose activity change, negative = inhibition, most hits filed as inhibitors; actives 27% (n = 530); AID 2711; also: nearly all actives have a fitted effect of over 45% in size
RECQ1 inh-2: confirmation of human RECQ1 helicase inhibitors; shares compounds with RECQ1 inh-1; recombinant RECQ1 DNA unwinding, red fluorescence; Potency, µM (titrated, usually from 119 µM), inactives show top-dose activity, negative = inhibition, actives largely listed as inhibitors; actives 15% (n = 1,100); AID 504841; also: nearly all actives have a fitted effect of over 50% in size
Numbers without * were called inactive; ! = not active in a repeat; [ ] = dose if it differs, or a comment. This is a sample that favours compounds with a hit; in the whole collection about 0.87% have one here. Calls follow the shape of the dose curve; as a rule, active = well fitted curve in the direction sought with a large enough effect; inconclusive = small, poorly fitted or top-dose-only effect, or another doubt; inactive = no such curve, though single readings can be large; an effect the other way counts as inactive or inconclusive. Unless noted, % is scaled to controls: 0 for no effect and ±100 for the full control effect; potency is read from the fitted curve at half-maximal effect.

For COC(=O)c1cccc(Nc2c(-c3ccc(O)c(OC)c3)nc3nc[nH]n23)c1 the results were RGS4 inhibitor 1.7%, GCN5L2 inh -2.8%, BLM inh -2.4% and TDP1 inh 0.5%.
`CCOC(=O)CNS(=O)(=O)c1ccc(F)cc1Br` gave RGS4 inhibitor -2.2%, RECQ1 inh-1 inactive, APE1 inh 3.1%, BLM inh 3.2% and TDP1 inh 4.4%.
CCOc1cc(Br)cc(/C=C2\SC(=Nc3ccccc3)NC2=O)c1O was read as RGS4 inhibitor inconclusive, GCN5L2 inh -9.4%, APE1 inh -3.6% and BLM inh -6.1%.
Screening Cc1cccc(C)c1NC(=O)CN1C(=O)S/C(=C\c2cccn2-c2cccc(C(=O)O)c2)C1=O returned RGS4 inhibitor inconclusive, RECQ1 inh-1 -5.6%, GCN5L2 inh -11.8%, APE1 inh -10.7% and BLM inh -18.9%.
For Cc1cc(C(=O)O)sc1C(N)C(=O)O (stereo not drawn) the results were RECQ1 inh-1 -3.3%, APE1 inh -7.1%, BLM inh -2.7% and TDP1 inh 2.1%.
For O=C(NC1CCC(O)CC1)c1cc(-c2ccco2)nc2ccccc12 (stereo not drawn) the results were RGS4 inhibitor -51.6%, RECQ1 inh-1 22.4µM*, GCN5L2 inh -22.7%, APE1 inh inconclusive, BLM inh -25.2% and RECQ1 inh-2 inconclusive.
Screening O=C(/C=C/c1ccc2c(c1)OCO2)Nc1nc(-c2ccccc2)cs1 returned RGS4 inhibitor 14.8%, RECQ1 inh-1 1.41µM*, GCN5L2 inh -26.2%, APE1 inh 8.9%, BLM inh -10.9%, TDP1 inh -5.9%, RECQ1 conf -3.2%[114 µM], RECQ1 ADP FP 6.4%[91.9 µM] and RECQ1 inh-2 inconclusive.
`CN(C)C(=O)c1ccc(-c2nc(Nc3ccncc3)c3ccccc3n2)cc1` gave RECQ1 inh-1 -2.8%, GCN5L2 inh -5.1%, APE1 inh 7.0% and BLM inh 45.4%.
Screening CCOC(=O)Cc1cc(=O)n(-c2nc3ccccc3s2)[nH]1 returned RGS4 inhibitor 2.9%, RECQ1 inh-1 inconclusive, GCN5L2 inh inconclusive, APE1 inh inconclusive, BLM inh -17.1%, TDP1 inh 11.3% and RECQ1 inh-2 -21.7%.
Screening O=S(=O)(Nc1cccc2cccnc12)c1ccccc1O returned RECQ1 inh-1 -0.9%, APE1 inh -3.3%, BLM inh -7.1% and TDP1 inh 21.5%.
Screening COc1ccc2c(=O)c(C)c(-c3ccccc3)oc2c1CN(C)C returned GCN5L2 inh 2.7% and BLM inh 4.8%.
For Cc1onc(-c2c(F)cccc2Cl)c1C(=O)OCC(=O)c1c[nH]c2ccccc12 the results were RGS4 inhibitor 12.8%, RECQ1 inh-1 22.4µM*, GCN5L2 inh -24.0%, APE1 inh inconclusive, BLM inh -15.1% and RECQ1 inh-2 -25.1%.
`COCCCn1c(=O)/c(=C\c2ccccc2OC(C)C)s/c1=C(/C#N)C(=O)Nc1ccc(C(=O)O)cc1` gave RGS4 inhibitor -12.0%, RECQ1 inh-1 inconclusive, GCN5L2 inh inconclusive, APE1 inh -2.2%, BLM inh -7.8%, TDP1 inh -9.6% and RECQ1 inh-2 inconclusive.
`Cn1c(Cn2nnc3ccccc32)nnc1SCC(=O)N1c2ccccc2Sc2ccccc21` gave RGS4 inhibitor -9.9%, RECQ1 inh-1 inactive, GCN5L2 inh -16.1%, APE1 inh inconclusive, BLM inh -5.2%, TDP1 inh 9.6%, RECQ1 conf -3.6% and RECQ1 ADP FP 24.9%.
`O=C1CCC(=O)N1c1ccc(-c2nc3sc4c(c3c(=O)o2)CCC4)cc1` gave RGS4 inhibitor 14.6%, RECQ1 inh-1 4.8%, GCN5L2 inh -2.7%, APE1 inh -4.8%, BLM inh -1.3% and TDP1 inh 0.0%.
`c1ccc(CNCc2nnc(-c3cc4ccccc4[nH]3)o2)cc1` gave TDP1 inh -0.1%.
Screening CN(C)c1ccc(-c2nc(Nc3ccncc3)c3ccccc3n2)cc1 returned RECQ1 inh-1 inconclusive, GCN5L2 inh inconclusive, APE1 inh 5.3%, BLM inh -13.0%, TDP1 inh 15.2% and RECQ1 inh-2 inconclusive.
For O=C(CN1C(=O)c2ccccc2Sc2ncccc21)Nc1cccc(C(F)(F)F)c1 the results were RGS4 inhibitor 5.7%, GCN5L2 inh -2.0%, BLM inh -7.1% and TDP1 inh 2.6%.
Screening O=c1c2ccccc2nc(-c2ccccc2O)n1Cc1ccccc1 returned TDP1 inh -0.5%.
`O=C(CCCN1C(=O)/C(=C\c2cccs2)SC1=S)NNC(=O)c1cccnc1` gave RGS4 inhibitor -38.3%, RECQ1 inh-1 2.82µM*, GCN5L2 inh -14.2%, APE1 inh -4.9%, BLM inh -0.2%, TDP1 inh 1.6%, RECQ1 conf inconclusive and RECQ1 ADP FP 3.4%[91.9 µM].
For Cc1cc2c(c(=O)o1)C(c1ccc([N+](=O)[O-])o1)C(C#N)=C(N)O2 (stereo not drawn) the results were RGS4 inhibitor inconclusive, RECQ1 inh-1 22.4µM*, GCN5L2 inh -1.6%, APE1 inh 8.91µM*, BLM inh -1.1% and RECQ1 inh-2 -19.5%.
`O=C(O)c1cc(-c2ccco2)nc2ccc(Br)cc12` gave RGS4 inhibitor inconclusive, RECQ1 inh-1 3.16µM*!, GCN5L2 inh inconclusive, APE1 inh 12.6µM*, BLM inh -12.5%, TDP1 inh 7.9%, RECQ1 conf 44.7µM*, RECQ1 ADP FP inconclusive and RECQ1 inh-2 inconclusive.
